In PubChem BioAssay (NCI):
Compounds without any hit were thinned out: in the full panel of roughly 79,000, 15% have a hit. Values without a mark were called inactive. Activity calls are given as the source filed them. Cut-off read from the data, not from the text of the source: active = growth inhibition above about 70%; inactive = the rest.

Legend:
[1] = NCI Yeast Anticancer Drug Screen. Data for the rad50 strain (AID 155);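 note: 0% = growth of vehicle-only cultures of the same strain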; settings: S. cerevisiae rad50 strain growth inhibition; at 50.0 µM; active compounds read high
In short: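 Vehicle-treated cultures provide the reference for the growth inhibition reported for compound-exposed, repair-deficient yeast.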

[2] = NCI Yeast Anticancer Drug Screen. Data for the mec2-1 strain (AID 157); settings: S. cerevisiae mec2-1 strain, at 50.0 µM, active compounds read high
In short: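 Mutant yeast (mec2-1) grown with compound; growth inhibition relative to vehicle control reported.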

[3] = NCI Yeast Anticancer Drug Screen. Data for the sgs1 mgt1 strain (AID 161);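 note: 0% = growth of cultures given vehicle only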; settings: S. cerevisiae sgs1 mgt1 strain, at 50.0 µM, active compounds read high
In short: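 Percent growth inhibition was derived by comparing compound-exposed mutant yeast with vehicle-exposed cultures. The strain carries alterations in DNA damage repair.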

[4] = NCI Yeast Anticancer Drug Screen. Data for the cln2 rad14 strain (AID 165);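 note: 0% = growth equal to vehicle treated cultures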; settings: S. cerevisiae cln2 rad14 strain, at 50.0 µM, active compounds read high
In short: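 Readout is yeast growth inhibition versus vehicle-treated controls, using a strain with cln2 and rad14 alterations exposed to compound.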

[5] = NCI Yeast Anticancer Drug Screen. Data for the bub3 strain (AID 167); settings: S. cerevisiae bub3 mutant strain, at 50.0 µM, active compounds read high
In short: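 Mutant yeast screening strain plus compound; vehicle-treated cultures serve as the 0% inhibition reference.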

[6] = NCI Yeast Anticancer Drug Screen. Data for the mlh1 rad18 strain (AID 175); settings: S. cerevisiae mlh1 rad18 strain growth inhibition; at 50.0 µM; active compounds read high
In short: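 Genetically defined yeast (DNA repair-deficient) exposed to compounds; growth inhibition determined relative to vehicle.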

N#CCCN(CCC#N)c1ccc(/C=C2\N=C(COc3ccc(Cl)cc3Cl)OC2=O)cc1
growth inhibition [1]: -12.9% | growth inhibition [2]: -10% | growth inhibition [3]: -14.8% | growth inhibition [4]: 0.7% | growth inhibition [5]: 6.8% | growth inhibition [6]: -4.3%

NC(=O)C1C=Cc2ccccc21 (stereo unspecified)
growth inhibition [1]: -6.1% | growth inhibition [2]: -19.3% | growth inhibition [3]: -18.4% | growth inhibition [4]: -14.1% | growth inhibition [5]: -16.8% | growth inhibition [6]: -35.6%

NNc1cn[nH]c(=O)c1Cl
growth inhibition [1]: -16.6% | growth inhibition [2]: -28.2% | growth inhibition [3]: -10.1% | growth inhibition [4]: 4.4% | growth inhibition [5]: -3.85% | growth inhibition [6]: -26.4%

O=c1nnc(O)c2ccn(O)cc1-2
growth inhibition [1]: -34.6% | growth inhibition [2]: -19% | growth inhibition [3]: 1.65% | growth inhibition [4]: -40.1% | growth inhibition [5]: -8.95% | growth inhibition [6]: -7.4%

N#CC12CC=C(c3ccccc3)N=C1NC(c1ccccc1)=CC2 (stereo unspecified)
growth inhibition [1]: -25.9% | growth inhibition [2]: -35.5% | growth inhibition [3]: -31.7% | growth inhibition [4]: -38.4% | growth inhibition [5]: -1.65% | growth inhibition [6]: -34.1%

O=C(Nc1ccc(F)c([N+](=O)[O-])c1)Nc1cc(C(F)(F)F)ccc1Cl
growth inhibition [1]: 9.4% | growth inhibition [2]: 1% | growth inhibition [3]: 0.55% | growth inhibition [4]: -0.4% | growth inhibition [5]: -4.65% | growth inhibition [6]: 24.2%

CCc1ccccc1NC(=O)NCC(C)C
growth inhibition [1]: -7.65% | growth inhibition [2]: -20.3% | growth inhibition [3]: 5.85% | growth inhibition [4]: -3.8% | growth inhibition [5]: 2.7% | growth inhibition [6]: -4.35%

Cc1ccc(NC(=O)C(C)S)cc1 (stereo unspecified)
growth inhibition [1]: 24.6% | growth inhibition [2]: 11.6% | growth inhibition [3]: 29.1% | growth inhibition [4]: 38.6% | growth inhibition [5]: 25.7% | growth inhibition [6]: 32.4%

C=CCc1ccc(OC(=O)Nc2ccc(S(=O)(=O)N(C)C)cc2)c(OC)c1
growth inhibition [1]: 26.6% | growth inhibition [2]: 2% | growth inhibition [3]: 22.8% | growth inhibition [4]: 14.6% | growth inhibition [5]: 6.75% | growth inhibition [6]: 19.2%

CCC1(C)C(=O)C(C)(CC)C1=O (stereo unspecified)
growth inhibition [1]: 23.6% | growth inhibition [2]: 20.6% | growth inhibition [3]: 21.4% | growth inhibition [4]: 0.6% | growth inhibition [5]: 20% | growth inhibition [6]: 6.85%

N#CCCC(CC#N)S(=O)(=O)O (stereo unspecified)
growth inhibition [1]: 14.3% | growth inhibition [2]: 1.65% | growth inhibition [3]: -7.75% | growth inhibition [4]: -54.6% | growth inhibition [5]: 15.7% | growth inhibition [6]: -13.1%

C=CCNC(=O)C[n+]1cccc(C(=O)NC)c1
growth inhibition [1]: 22.6% | growth inhibition [2]: 8.35% | growth inhibition [3]: -9.15% | growth inhibition [4]: -5.35% | growth inhibition [5]: -0.45% | growth inhibition [6]: -17.8%

O=C(NN1C(=O)C(Cl)C1c1cccc(Cl)c1)c1ccccc1O (stereo unspecified)
growth inhibition [1]: -58.4% | growth inhibition [2]: -29.2% | growth inhibition [3]: -8.35% | growth inhibition [4]: -26.6% | growth inhibition [5]: -40.2% | growth inhibition [6]: -17.1%

O=C(Nc1cccc2c(NC(=O)N3CCCCC3)cccc12)N1CCCCC1
growth inhibition [1]: -16.2% | growth inhibition [2]: -26.2% | growth inhibition [3]: 1.25% | growth inhibition [4]: 4.1% | growth inhibition [5]: 9.55% | growth inhibition [6]: 2.8%

Cc1ccc(-c2cc(=O)c3cc(C)c(C)c(C(=O)O)c3o2)cc1C
growth inhibition [1]: 11.6% | growth inhibition [2]: 20.6% | growth inhibition [3]: 30.5% | growth inhibition [4]: 23.5% | growth inhibition [5]: 6.25% | growth inhibition [6]: 20.7%

CCCCCCCCCCCCNCC(O)c1cc(-c2ccccc2)nc2c(Cl)cc(Cl)cc12 (stereo unspecified)
growth inhibition [1]: 8.1% | growth inhibition [2]: 8.9% | growth inhibition [3]: 31.9% | growth inhibition [4]: 29.1% | growth inhibition [5]: -8% | growth inhibition [6]: 26.5%

Cc1cc(Cl)cc(CN(C)Cn2c(=O)cc[nH]c2=O)c1O
growth inhibition [1]: 6.45% | growth inhibition [2]: -7.65% | growth inhibition [3]: 2.7% | growth inhibition [4]: -31.9% | growth inhibition [5]: 8.45% | growth inhibition [6]: 2.2%

O=C1OC(=O)C2C3C=CC(C4C=C(C5CC5)C43)C12 (stereo unspecified)
growth inhibition [1]: 9.8% | growth inhibition [2]: -4.05% | growth inhibition [3]: -4.1% | growth inhibition [4]: -22.9% | growth inhibition [5]: -5.5% | growth inhibition [6]: 5.2%

CN(C)Cc1ccccc1C=C(c1ccccc1)c1ccccc1
growth inhibition [1]: 3.05% | growth inhibition [2]: 0.65% | growth inhibition [3]: -6.2% | growth inhibition [4]: -37.9% | growth inhibition [5]: 0.55% | growth inhibition [6]: -9.8%

CCc1c([N+](=O)[O-])c2cc([N+](=O)[O-])ccc2n1C
growth inhibition [1]: 3.35% | growth inhibition [2]: 8.85% | growth inhibition [3]: -7.65% | growth inhibition [4]: -1.65% | growth inhibition [5]: 2.8% | growth inhibition [6]: 8.75%

C/C=C/C#CC#C/C=C/C=C/CC
growth inhibition [1]: 10.1% | growth inhibition [2]: 0.7% | growth inhibition [3]: -1.35% | growth inhibition [4]: 8.6% | growth inhibition [5]: 16.6% | growth inhibition [6]: -2.05%

CN(C)CCSC(CO)c1ccccc1 (stereo unspecified)
growth inhibition [1]: -12.7% | growth inhibition [2]: -13.4% | growth inhibition [3]: 2.85% | growth inhibition [4]: 9.2% | growth inhibition [5]: -1.15% | growth inhibition [6]: -6.5%

O=S1(=O)CCC(N(N=C2CCCCC2)c2ccccc2)C1 (stereo unspecified)
growth inhibition [1]: 96.5% (active) | growth inhibition [2]: 98.3% (active) | growth inhibition [3]: 98.5% (active) | growth inhibition [4]: 96.8% (active) | growth inhibition [5]: 98.4% (active) | growth inhibition [6]: 98% (active)

CN1CCCCCCCC(=O)C(OC(=O)c2ccc([N+](=O)[O-])cc2)CCCCCCC1 (stereo unspecified)
growth inhibition [1]: 33.5% | growth inhibition [2]: 4.25% | growth inhibition [3]: 27% | growth inhibition [4]: 9.85% | growth inhibition [5]: 1.55% | growth inhibition [6]: 14.1%

O=C1/C(=C/c2cccc3ccccc23)CCc2ccc([N+](=O)[O-])cc21
growth inhibition [1]: -34.5% | growth inhibition [2]: -23.6% | growth inhibition [3]: -49.9% | growth inhibition [4]: -23.9% | growth inhibition [5]: 20.1% | growth inhibition [6]: -15.6%

C[C@@H]1CC[C@@]2(C)C(C(=O)O)=CCCC2[C@@]1(C)CC(=O)c1ccoc1 (stereo partly specified)
growth inhibition [1]: -11.9% | growth inhibition [2]: -8.55% | growth inhibition [3]: -36.1% | growth inhibition [4]: -17.1% | growth inhibition [5]: -42.5% | growth inhibition [6]: -35.2%

C=C1C(=O)C[C@H]2[C@H]3CC[C@H](C(=O)O)[C@]12CC3(C)C
growth inhibition [1]: 90.8% (active) | growth inhibition [2]: 93.8% (active) | growth inhibition [3]: 93.8% (active) | growth inhibition [4]: 87.7% (active) | growth inhibition [5]: 92.2% (active) | growth inhibition [6]: 92.1% (active)

COc1cccc(C2CC(C)(O)Oc3cc4c(cc32)OCO4)c1O (stereo unspecified)
growth inhibition [1]: 9.15% | growth inhibition [2]: -8.25% | growth inhibition [3]: -9.45% | growth inhibition [4]: 12.1% | growth inhibition [5]: 23.3% | growth inhibition [6]: 6.65%

CC(=O)C1CC(CCC2([N+](=O)[O-])CCC(C)(O)C(C(C)=O)C2)([N+](=O)[O-])CCC1(C)O (stereo unspecified)
growth inhibition [1]: 3.3% | growth inhibition [2]: 5.05% | growth inhibition [3]: 6.7% | growth inhibition [4]: 2.6% | growth inhibition [5]: 12.3% | growth inhibition [6]: 20.6%

O=C(Nc1ncnc2nc(-c3ccccc3)[nH]c12)c1ccccc1
growth inhibition [1]: -30.1% | growth inhibition [2]: -16.9% | growth inhibition [3]: -5% | growth inhibition [4]: -56.3% | growth inhibition [5]: -6.65% | growth inhibition [6]: 5.95%

CCOC(=O)C(=NNc1cc(OC)c(Cl)cc1OC)C(=O)OCC
growth inhibition [1]: 8.25% | growth inhibition [2]: -9.95% | growth inhibition [3]: -7.4% | growth inhibition [4]: -25.4% | growth inhibition [5]: 1.7% | growth inhibition [6]: 6.05%

CC1(C)CC(=O)C(/C(=N/NC(=S)NN)C(=O)Nc2nc3ccc([N+](=O)[O-])cc3s2)C(=O)C1
growth inhibition [1]: 35.8% | growth inhibition [2]: 20.2% | growth inhibition [3]: -15.2% | growth inhibition [4]: -26.9% | growth inhibition [5]: 1% | growth inhibition [6]: 16.4%

CC(C)(C)OC(=O)Cc1ccc([N+](=O)[O-])cc1
growth inhibition [1]: 2% | growth inhibition [2]: -19.6% | growth inhibition [3]: -10.7% | growth inhibition [4]: -5.85% | growth inhibition [5]: -3.05% | growth inhibition [6]: -17.7%

CC(C)(O)c1cc(F)ccc1N
growth inhibition [1]: -0.75% | growth inhibition [2]: 11.3% | growth inhibition [3]: -1.3% | growth inhibition [4]: 15.3% | growth inhibition [5]: 29.6% | growth inhibition [6]: 8.3%

COC1(OC)C2(Cl)CCC1(Cl)C(OC(C)=O)C2 (stereo unspecified)
growth inhibition [1]: -21.4% | growth inhibition [2]: -5% | growth inhibition [3]: 4.65% | growth inhibition [4]: 26.8% | growth inhibition [5]: -8% | growth inhibition [6]: -10.7%

COc1ccc2c(c1)C1(C)CCC(=O)C(C)=C1CC2 (stereo unspecified)
growth inhibition [1]: 17.9% | growth inhibition [2]: -3.95% | growth inhibition [3]: 22.9% | growth inhibition [4]: 7.75% | growth inhibition [5]: 14.8% | growth inhibition [6]: 14.4%

N#CCCN(c1ccc(C=Nc2cccc([N+](=O)[O-])c2)cc1)S(=O)(=O)c1ccccc1
growth inhibition [1]: 0.75% | growth inhibition [2]: 5.65% | growth inhibition [3]: 14.7% | growth inhibition [4]: 8.1% | growth inhibition [5]: -1% | growth inhibition [6]: 14.4%

O=C(Nc1ccc(Cl)c(Cl)c1)c1ccc(C(=O)Nc2ccc(Cl)c(Cl)c2)cc1
growth inhibition [1]: 8.35% | growth inhibition [2]: 19.1% | growth inhibition [3]: 25.1% | growth inhibition [4]: -18.9% | growth inhibition [5]: -4.85% | growth inhibition [6]: 30.3%

Cc1nc(-c2ccccc2)ncc1C(O)CN(C)C (stereo unspecified)
growth inhibition [1]: -4.7% | growth inhibition [2]: -6.45% | growth inhibition [3]: 5.35% | growth inhibition [4]: 2.35% | growth inhibition [5]: -30.4% | growth inhibition [6]: -6.6%

Brc1c(CCc2ccc3ccccc3c2Br)ccc2ccccc12
growth inhibition [1]: 0.1% | growth inhibition [2]: 10.2% | growth inhibition [3]: 13.2% | growth inhibition [4]: -6.75% | growth inhibition [5]: -2.8% | growth inhibition [6]: 19.6%

CC(/C=N/NC1=NCCCN1)=N\NC1=NCCCN1
growth inhibition [1]: -7.05% | growth inhibition [2]: -8.75% | growth inhibition [3]: -14.3% | growth inhibition [4]: 8.25% | growth inhibition [5]: 2.9% | growth inhibition [6]: -12.2%
